Results filed as inconclusive are left out. A call without a number means that no potency is given here. Values without a mark were called inactive. Active and inactive are the calls of the source. Calls come from the whole dose curve; as a rule, active = well fitted curve in the direction sought with a large enough effect; inconclusive = small, poorly fitted or top-dose-only effect, or another doubt; inactive = no such curve, though single readings can be large; an effect the other way counts as inactive or inconclusive.

The target in the first experiment is Aldehyde dehydrogenase, mitochondrial (Homo sapiens) (UniProt P05091). The experiment can be described thus: qHTS for Inhibitors of the Aldehyde Dehydrogenase Family (ALDH2) Primary screen (AID 2061308). Note: nearly all actives have a fitted effect of over 55% in size. The note with it: ALDH2 enzyme inhibition qHTS, 1536-well; series mostly up to 56 µM. (qHTS replaces the single test concentration by a dilution series.)
On to `CCNc1nc(C#N)nc2c1ncn2-c1cc(F)cc(F)c1`, for which the Potency entry is “inactive”.

In the case of `Cc1cnc(-c2ccccc2C(C)C)nc1NCc1cccnc1`, the Potency result was “inactive”.

With `Cc1cc(C)nc(NC(=S)N2CCN(c3nccc4occc34)CC2)c1`, the Potency result was “inactive”.

As to `COc1ccc(C2c3c(ncn(Cc4ccccc4)c3=N)Oc3ccc4ccccc4c32)cc1OC` (stereo not given), the Potency entry is “inactive”.

For the compound `Cc1cc(NC(=O)Nc2nnc(C3CCCCC3)s2)ccc1Cl`, the Potency result was “inactive”.

With `Fc1cc(F)cc(Nc2nc(NC3CCCC3)nc(C3CO3)n2)c1` (stereo not given), the Potency entry was “inactive”.

As to `COc1ccc(S(=O)(=O)Nc2ccc(C)c(C)c2)cc1`, the Potency result was “inactive”.

As to `CN1CCN(Cc2cc(COCc3ccccc3)c3cccnc3c2O)CC1`, the Potency result is “inactive”.

In the case of `Cc1cccc(-c2ccc3ncnc(NCc4cccnc4)c3c2)c1`, the Potency result is “inactive”.

Turning to `COc1cc(O)c(C(CC(=O)N2CCCC(C(F)(F)F)C2)c2ccc3c(c2)OCO3)c(OC)c1` (stereo not given), the Potency result is “inactive”.

With `N#Cc1cccc(-c2ccc(NC(=O)c3cccs3)cn2)c1`, the Potency entry is “inactive”.

For the compound `C=C[C@H]1CN2CC[C@H]1C[C@@H]2C(O)c1ccnc2ccc(OC)cc12` (stereo not given in full), the Potency entry is “inactive”.

In the case of `COc1cccc(NS(=O)(=O)c2ccc3c(c2)CCC(=O)N3)c1`, the Potency entry was “inactive”.

For the compound `Cc1ccc(OCCn2c(CCNC(=O)CCc3ccccc3Br)nc3ccccc32)cc1`, the Potency result is “inactive”.

As to `O=S(=O)(Nc1nccs1)c1ccc(NCc2ccc(Br)cc2O)cc1`, the Potency entry was “inactive”.

Turning to `O=C1CCCC2=C1C(c1cccc(C(F)(F)F)c1)N=C(Nc1nc3ccccc3o1)N2` (stereo not given), the Potency entry was “inactive”.

Take `O=S1(=O)N=C(N2CCOCC2)c2ccccc21`: the Potency entry was “inactive”.

Consider `CC(OC(=O)c1ccc(S(C)(=O)=O)c([N+](=O)[O-])c1)C(=O)NC1C2CC3CC(C2)CC1C3` (stereo not given), for which the Potency result is “inactive”.

Take `CCCCNc1nc(C)nc2c1nc(-c1ccccc1)n2CCCN(CC)CC`: the Potency entry is “inactive”.

For `COc1cccc(C2c3c(ncn(-c4cccnc4)c3=N)Oc3ccc4ccccc4c32)c1` (stereo not given), the Potency entry was “inactive”.

As for `Cc1nc(NC2CCCCC2)c2nc(-c3ccccc3)n(CCCN3CCOCC3)c2n1`, the Potency entry was “inactive”.

On to `CC1OC(OC2C(O)COC(O[C@@H]3[C@@H](O)[C@@H](O)[C@H](OC4C(OC(=O)[C@]56CCC(C)(C)CC5C5=CCC7[C@@]8(C)C[C@H](O)[C@H](OC9OC(CO)C(O)C(O)C9O)[C@@](C)(CO)C8[C@H](O)C[C@@]7(C)[C@]5(C)CC6)OCC(O)C4O)O[C@H]3C)C2O)C(O)C(O)C1O` (stereo not given in full), for which the activity change, negative = inhibition is 13.1% [at 11.2 µM].

Take `COc1ccc(C2=Nn3c(nnc3-c3ccccc3OC)SC2)cc1OC`: the Potency result was “inactive”.

As for `CCCn1c(C)nc2c(N3CCC(N4CCN(C)CC4)CC3)nc(C)nc21`, the Potency entry is “inactive”.

As to `CC(O)(C(=O)C1CC1(CO)COC1OC(CO)C(O)C(O)C1O)C1C(O)CC2C3CC=C4CC(O)CC(O)C4(C)C3C(O)CC21C` (stereo not given), the Potency entry is “inactive”.

On to `C=CCNc1oc(-c2cccc(F)c2)nc1C#N`, for which the Potency result was “inactive”.

As for `O=C(OCC#CCSc1nnc(-c2ccc3ccccc3c2)o1)c1ccc(F)c(F)c1`, the Potency result is “inactive”.

With `CCOC(=O)C1CCN(C(=O)C(C)(C)NC(=O)Nc2ccc(C#N)cc2)CC1`, the Potency result was “inactive”.

Turning to `O=C1CCCC2=C1C(c1[nH]ncc1Cl)NC(=NCc1nccs1)N2` (stereo not given), the Potency entry is “inactive”.

For `O=C(O)c1ccc(O)c2ncc(N3CCCCC3)cc12`, the Potency result was “inactive”.

With `Cc1cc2c(s1)c1cnn(Cc3cccc(C(F)(F)F)c3F)c(=O)c1n2C`, the Potency entry was “inactive”.

Consider `Cc1cc(C)n2ncc(C(=O)NC3CCCCC3)c2n1`, for which the Potency result is “inactive”.

In the case of `Oc1ccc(-c2nn[nH]n2)c2cccnc12`, the Potency entry was “inactive”.

For the compound `N#Cc1c(Oc2ccc(F)c(NC(=O)Cc3cccc(C(F)(F)F)c3)c2)ccc2nc(NC(=O)C3CC3)sc12`, the Potency result is “inactive”.

Take `O=C(Nc1ccc(Cl)c(S(=O)(=O)N2CCOCC2)c1)c1ccc(S(=O)(=O)N2CCOCC2)cc1`: the Potency result was “inactive”.

Take `FC(F)(F)c1ccccc1-c1nc(NCc2ccc(-c3cccc(Cl)c3)cc2)c2ccccc2n1`: the Potency result is “inactive”.

Regarding `Cn1cnc(CCNc2ncnc3ccc(-c4ccc5c(c4)OCO5)cc23)c1`, the Potency entry is “inactive”.

Regarding `O=C(/C=C/c1ccc(C(F)(F)F)cc1)Nc1cccc([S+](=O)([O-])Nc2ccccc2F)c1`, the Potency result was “inactive”.

On to `Cc1cc2c(s1)c1cnn(Cc3cc(OC(F)(F)F)ccc3F)c(=O)c1n2C`, for which the Potency entry was “inactive”.

`NC(=O)C1CCN(c2nc(-c3cccc(Br)c3)cs2)CC1`: the Potency entry is “inactive”.

The target of the next experiment is Retinaldehyde dehydrogenase 3 (Homo sapiens) (UniProt P47895). The experiment can be described thus: qHTS for Inhibitors of the Aldehyde Dehydrogenase Family (ALDH1A3) Primary screen (AID 2061315). The settings on record: ALDH inhibition qHTS; series mostly up to 56 µM.
For the compound `CCNc1nc(C#N)nc2c1ncn2-c1cc(F)cc(F)c1`, the Potency result is “inactive”.

In the case of `Cc1cnc(-c2ccccc2C(C)C)nc1NCc1cccnc1`, the Potency entry was “inactive”.

In the case of `Cc1cc(C)nc(NC(=S)N2CCN(c3nccc4occc34)CC2)c1`, the Potency result was “inactive”.

With `COc1ccc(C2c3c(ncn(Cc4ccccc4)c3=N)Oc3ccc4ccccc4c32)cc1OC` (stereo not given), the Potency entry was “inactive”.

With `Cc1cc(NC(=O)Nc2nnc(C3CCCCC3)s2)ccc1Cl`, the Potency entry is “inactive”.

For the compound `Fc1cc(F)cc(Nc2nc(NC3CCCC3)nc(C3CO3)n2)c1` (stereo not given), the Potency entry was “inactive”.

`COc1ccc(S(=O)(=O)Nc2ccc(C)c(C)c2)cc1`: the Potency result was “inactive”.

As to `CN1CCN(Cc2cc(COCc3ccccc3)c3cccnc3c2O)CC1`, the Potency result was “inactive”.

Take `Cc1cccc(-c2ccc3ncnc(NCc4cccnc4)c3c2)c1`: the Potency entry was “inactive”.

Take `COc1cc(O)c(C(CC(=O)N2CCCC(C(F)(F)F)C2)c2ccc3c(c2)OCO3)c(OC)c1` (stereo not given): the Potency result is “inactive”.

Consider `N#Cc1cccc(-c2ccc(NC(=O)c3cccs3)cn2)c1`, for which the Potency entry is “inactive”.

In the case of `C=C[C@H]1CN2CC[C@H]1C[C@@H]2C(O)c1ccnc2ccc(OC)cc12` (stereo not given in full), the Potency result is “inactive”.

For the compound `COc1cccc(NS(=O)(=O)c2ccc3c(c2)CCC(=O)N3)c1`, the Potency entry is “inactive”.

Regarding `Cc1ccc(OCCn2c(CCNC(=O)CCc3ccccc3Br)nc3ccccc32)cc1`, the Potency entry was “inactive”.

For the compound `O=S(=O)(Nc1nccs1)c1ccc(NCc2ccc(Br)cc2O)cc1`, the Potency entry is “inactive”.

`O=C1CCCC2=C1C(c1cccc(C(F)(F)F)c1)N=C(Nc1nc3ccccc3o1)N2` (stereo not given): the Potency result is “inactive”.

Consider `O=S1(=O)N=C(N2CCOCC2)c2ccccc21`, for which the Potency entry is “inactive”.

Consider `CC(OC(=O)c1ccc(S(C)(=O)=O)c([N+](=O)[O-])c1)C(=O)NC1C2CC3CC(C2)CC1C3` (stereo not given), for which the Potency entry was “inactive”.

For `CCCCNc1nc(C)nc2c1nc(-c1ccccc1)n2CCCN(CC)CC`, the Potency result was “inactive”.

For `COc1cccc(C2c3c(ncn(-c4cccnc4)c3=N)Oc3ccc4ccccc4c32)c1` (stereo not given), the Potency entry was “inactive”.

With `Cc1nc(NC2CCCCC2)c2nc(-c3ccccc3)n(CCCN3CCOCC3)c2n1`, the Potency entry was “inactive”.

With `CC1OC(OC2C(O)COC(O[C@@H]3[C@@H](O)[C@@H](O)[C@H](OC4C(OC(=O)[C@]56CCC(C)(C)CC5C5=CCC7[C@@]8(C)C[C@H](O)[C@H](OC9OC(CO)C(O)C(O)C9O)[C@@](C)(CO)C8[C@H](O)C[C@@]7(C)[C@]5(C)CC6)OCC(O)C4O)O[C@H]3C)C2O)C(O)C(O)C1O` (stereo not given in full), the activity change, negative = inhibition was 4.77% [at 11.2 µM].

On to `COc1ccc(C2=Nn3c(nnc3-c3ccccc3OC)SC2)cc1OC`, for which the Potency result is “inactive”.

With `CCCn1c(C)nc2c(N3CCC(N4CCN(C)CC4)CC3)nc(C)nc21`, the Potency result is “inactive”.

In the case of `CC(O)(C(=O)C1CC1(CO)COC1OC(CO)C(O)C(O)C1O)C1C(O)CC2C3CC=C4CC(O)CC(O)C4(C)C3C(O)CC21C` (stereo not given), the Potency entry is “inactive”.

For `C=CCNc1oc(-c2cccc(F)c2)nc1C#N`, the Potency entry is “inactive”.

Turning to `O=C(OCC#CCSc1nnc(-c2ccc3ccccc3c2)o1)c1ccc(F)c(F)c1`, the Potency result is “inactive”.

`CCOC(=O)C1CCN(C(=O)C(C)(C)NC(=O)Nc2ccc(C#N)cc2)CC1`: the Potency entry was “inactive”.

Regarding `O=C1CCCC2=C1C(c1[nH]ncc1Cl)NC(=NCc1nccs1)N2` (stereo not given), the Potency entry was “inactive”.

For `O=C(O)c1ccc(O)c2ncc(N3CCCCC3)cc12`, the Potency result is “inactive”.

On to `Cc1cc2c(s1)c1cnn(Cc3cccc(C(F)(F)F)c3F)c(=O)c1n2C`, for which the Potency entry was “inactive”.

`Cc1cc(C)n2ncc(C(=O)NC3CCCCC3)c2n1`: the Potency entry is “inactive”.

Take `Oc1ccc(-c2nn[nH]n2)c2cccnc12`: the Potency entry was “inactive”.

`N#Cc1c(Oc2ccc(F)c(NC(=O)Cc3cccc(C(F)(F)F)c3)c2)ccc2nc(NC(=O)C3CC3)sc12`: the Potency result is “inactive”.

Take `O=C(Nc1ccc(Cl)c(S(=O)(=O)N2CCOCC2)c1)c1ccc(S(=O)(=O)N2CCOCC2)cc1`: the Potency entry was “inactive”.

Regarding `FC(F)(F)c1ccccc1-c1nc(NCc2ccc(-c3cccc(Cl)c3)cc2)c2ccccc2n1`, the Potency entry was “inactive”.

Turning to `Cn1cnc(CCNc2ncnc3ccc(-c4ccc5c(c4)OCO5)cc23)c1`, the Potency entry was “inactive”.

As to `O=C(/C=C/c1ccc(C(F)(F)F)cc1)Nc1cccc([S+](=O)([O-])Nc2ccccc2F)c1`, the Potency entry is “inactive”.

As for `Cc1cc2c(s1)c1cnn(Cc3cc(OC(F)(F)F)ccc3F)c(=O)c1n2C`, the Potency entry was “inactive”.

With `NC(=O)C1CCN(c2nc(-c3cccc(Br)c3)cs2)CC1`, the Potency result was “inactive”.

The values are drawn from PubChem BioAssay (NCATS).
